Results taken from paper PMC8769072, “Proteome‐scale mapping of binding sites in the unstructured regions of the human proteome” (Molecular Systems Biology, 2022).

Binder | selected by phage display (MAP1LC3A 2-121, Q9H492) | selected by phage display (MAP1LC3B 2-119, Q9GZQ8)
WVWLGNEAELLESMGD [TMEM132C, Q8N3T6] | confidence 4 (active) | confidence 3 (active)
RQEEKQVLLQADWTLL [ZNF579, Q8NAF0] | confidence 2 (active) | –
PQALERADGSWAWVVL [SLC16A5, O15375] | confidence 3 (active) | confidence 3 (active)
TDTHWTDLTHLIEKLK [TRIM59, Q8IWR1] | confidence 3 (active) | –
VLASMKNTYEVLDFLG [HIPK3, Q9H422] | confidence 2 (active) | –
SPNREWEVLQPAPHQV [NCOR1, O75376] | confidence 3 (active) | –
LEDSFAHLQLSGDNTA [RNF146, Q9NTX7] | confidence 3 (active) | –
WATIEPAPDAASLLAS [AKAP13, Q12802] | confidence 3 (active) | –
TAQQLETTTERWLVID [CC2D1A, Q6P1N0] | confidence 3 (active) | –
FPSSGFTDLAEIVSRI [PNPLA6, Q8IY17] | confidence 3 (active) | –
QGSRQDSWEVVEGLRG [OSBPL3, Q9H4L5] | confidence 2 (active) | –
GWDYGIGGGWDHISVR [TECPR1, Q7Z6L1] | confidence 2 (active) | –
RGGGSVGSDVGQRLPV [KCNT1, Q5JUK3] | confidence 2 (active) | –
QVDEVTDLLASFTSLS [ANKRD54, Q6NXT1] | confidence 3 (active) | –
WEDLEARINAENEVPI [CEP170B, Q9Y4F5] | confidence 2 (active) | –
HDDFVMIDFKPAFSKD [ATG13, O75143] | confidence 3 (active) | –

Binder | selected by phage display (MAP1LC3A 2-121, Q9H492) | selected by phage display (MAP1LC3B 2-119, Q9GZQ8)
DFTFLRPLSVQQPTAL [PCDHGC5, Q9Y5F6] | confidence 3 (active) | –
GWETVEMHPAYTEEEL [NUCB1, Q02818] | confidence 2 (active) | –
TENDDFAILFAPKAAM [ATG2B, Q96BY7] | confidence 3 (active) | –
GPEAASGEWELLRLDS [ESPL1, Q14674] | confidence 2 (active) | –
ANGWQIISSSSGATPT [SP1, P08047] | confidence 4 (active) | –
WRDMTTITEDEISKLR [CACTIN, Q8WUQ7] | confidence 2 (active) | –
TVNEWAHLQEDTNSHI [ANKRD62, A6NC57] | confidence 4 (active) | –
NLAPSDEESSWTTLSQ [APBB2, Q92870] | confidence 2 (active) | –
MVEAGGLLEKWTLLEE [APOBR, Q0VD83] | confidence 4 (active) | –
WEEFESLQKQEVKNLH [PTPN6, P29350] | confidence 2 (active) | –
YELLTENDMLPNMRIG [JAK2, O60674] | confidence 2 (active) | confidence 2 (active)
EWQHLDSAQRTPYRDM [ZNF487, B1APH4] | confidence 2 (active) | –
DGDTLDSDEFAILDAP [ATG2A, Q2TAZ0] | confidence 4 (active) | –
DLTESSSMVDGDWTMV [RIC1, Q4ADV7] | confidence 4 (active) | confidence 4 (active)
HLGEWGHLDPAEENLK [ZSCAN18, Q8TBC5] | confidence 2 (active) | –
